Measured values reported in PubChem BioAssay AID602438 (Sanford-Burnham Center for Chemical Genomics, 2012).
Among all 360,000 compounds or so, about 3,100 (0.86%) were called active.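 How the source made its calls: active means inhibition or corrected inhibition above about 18%, plus a signal ratio from 0.5 to 1.5 (limit read from the data, passing the limit was not always enough); inactive means the rest.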 The full list was thinned out, with actives kept by preference.

biological target: Neuropilin-1 (Homo sapiens) (UniProt O14786); experiment: NRP-1/CendR peptide interaction modulators – biochemical, fluorescence polarization, uHTS, primary screen (AID 602438); settings: FAM-RPARPAR peptide binding to NRP-1, fluorescence polarization; at 25 µM; active compounds read high
Sequence (O14786 whole entry, looked up): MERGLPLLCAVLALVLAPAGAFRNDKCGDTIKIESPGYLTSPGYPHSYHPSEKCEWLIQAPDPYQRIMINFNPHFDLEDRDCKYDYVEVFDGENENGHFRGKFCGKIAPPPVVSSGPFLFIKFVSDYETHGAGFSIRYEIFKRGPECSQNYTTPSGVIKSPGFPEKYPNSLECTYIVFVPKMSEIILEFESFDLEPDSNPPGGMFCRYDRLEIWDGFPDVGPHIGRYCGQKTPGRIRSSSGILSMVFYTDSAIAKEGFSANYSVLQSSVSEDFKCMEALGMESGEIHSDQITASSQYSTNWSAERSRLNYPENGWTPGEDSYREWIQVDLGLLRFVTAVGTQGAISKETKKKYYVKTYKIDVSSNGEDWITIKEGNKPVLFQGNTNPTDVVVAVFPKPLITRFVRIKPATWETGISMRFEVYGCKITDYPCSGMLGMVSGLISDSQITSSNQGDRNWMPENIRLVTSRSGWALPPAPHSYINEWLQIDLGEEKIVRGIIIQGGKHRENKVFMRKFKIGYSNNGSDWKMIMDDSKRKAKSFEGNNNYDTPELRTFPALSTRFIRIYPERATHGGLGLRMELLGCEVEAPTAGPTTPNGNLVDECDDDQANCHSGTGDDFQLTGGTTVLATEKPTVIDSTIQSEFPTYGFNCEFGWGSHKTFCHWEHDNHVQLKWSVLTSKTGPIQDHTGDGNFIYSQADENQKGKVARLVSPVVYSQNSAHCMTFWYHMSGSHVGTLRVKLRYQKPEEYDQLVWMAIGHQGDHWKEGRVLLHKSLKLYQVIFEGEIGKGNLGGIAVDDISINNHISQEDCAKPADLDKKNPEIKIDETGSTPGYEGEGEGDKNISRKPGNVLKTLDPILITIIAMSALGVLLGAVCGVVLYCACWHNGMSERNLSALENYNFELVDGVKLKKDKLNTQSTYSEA

| Compound | inhibition |
| --- | --- |
| COc1ccc(Cl)cc1S(=O)(=O)N1CCC(O)(c2ccc(Cl)cc2)CC1 | 3% (inactive) |
| COc1ccc(N2CCN(C(=O)[C@@H](NC(=O)c3cc(OC)cc(OC)c3)C(C)C)CC2)cc1 | 4% (inactive) |
| Cc1cccc(NS(=O)(=O)c2cc(Cl)ccc2Cl)n1 | 7.9% (inactive) |
| Cc1ccc(S(=O)(=O)N2CCC(=O)N([C@H](COCc3ccccc3)Cc3ccccc3)CC2)cc1 | -15.7% (inactive) |
| Cc1csc(=O)n1CCC(=O)OCC(=O)NNC(=O)c1ccc(Br)cc1 | -1.9% (inactive) |
| COc1ccc(Cl)cc1S(=O)(=O)N1CCN(CC(=O)C(C)(C)C)CC1 | 21.7% (active) |
| CCCCCCNC(=O)O[C@]12C[C@@H](C(=O)OC)[C@@H](C(=O)OC)C[C@@]1(O)CN(S(=O)(=O)c1ccc(C)cc1)C2 | -8.7% (inactive) |
| CCOc1cnc(C(=O)NNC(=O)c2ccccc2Br)o1 | 6.1% (inactive) |
| CCOC(=O)C1(C)CCCN(C(=O)c2ccc(N(C)C)cc2)C1 (stereo unspecified) | -8.3% (inactive) |
| O=[N+]([O-])c1ccc(NC(=S)N2CCN(c3ccccn3)CC2)cc1 | 5% (inactive) |
| Cc1cc(Cl)ccc1C(=O)C1CCCN(C(=O)c2nonc2C)C1 (stereo unspecified) | -2.6% (inactive) |
| O=C(CSc1nccn1-c1cccc(F)c1)NC1CCCC1 | -2.9% (inactive) |
| COc1ccccc1NC(=O)COC(=O)CNC(=O)C1CCCCC1 | 9.6% (inactive) |
| COCCCNC(=O)c1ccc2c(c1)ncn2-c1ccccc1OC | -5.2% (inactive) |
| O=C(CS(=O)(=O)c1ccc(C(F)(F)F)cn1)NNC(=O)c1ccccc1 | -6.4% (inactive) |
| O=C(Nc1cccc(OCC(=O)N2CCOCC2)c1)C1CCCCC1 | 21.3% (active) |
| COC(=O)c1cc(OCC(=O)NC2CCCc3ccccc32)cc(C(=O)OC)c1 (stereo unspecified) | 11.6% (inactive) |
| CCOc1ccc(-n2c(SC(C)C(=O)OC)nc3c(c2=O)SCC3)cc1 (stereo unspecified) | -5.4% (inactive) |
| O=C(COC(=O)c1cccnc1Cl)NC12CC3CC(CC(C3)C1)C2 | 8% (inactive) |
| CC(C)Oc1ccc(CCC(=O)NNC(=S)NCc2ccccc2)cc1 | 37.4% (active) |
| CCc1nc2c(OCc3ccc(C(F)(F)F)cc3)cccn2c1N(C)C(=O)CC(C)C | 22.7% (active) |
| Cc1noc(C)c1CSc1nnc2ccc3ccccc3n12 | 10.5% (inactive) |
| COc1ccc(COC(=O)c2ccc(Cl)c(S(=O)(=O)N3CCOCC3)c2)cc1F | -7.6% (inactive) |
| Cc1ccc(N(C(=O)c2ccc(CN3CCOCC3)o2)C(C(=O)NCCC(C)C)c2cccs2)c(C)c1 (stereo unspecified) | 26.1% (active) |
| CCCC(C(=O)n1nc(C)cc1C)C(NS(=O)(=O)c1ccc(C)cc1)c1ccccc1 (stereo unspecified) | -0.9% (inactive) |
| COc1ccccc1NC(=S)N1CCC(NC(=O)C23CC4CC(CC(C4)C2)C3)CC1 | -1.5% (inactive) |
